We go through 40 compounds from PubChem BioAssay (Tox21).

Records with an inconclusive call do not appear. Where a call stands in place of a potency, no number is given. A number with no mark means an inactive call. Active and inactive are the calls of the source. Calls follow the shape of the dose curve; as a rule, active = well fitted cell-killing curve with a large enough effect in the repeat runs (not every such curve was filed as active); inconclusive = weak or mixed curves, or effect the other way; inactive = no such curve, though single readings can be large or run the other way.
Potency is read from the fitted curve at half-maximal effect.

A short description of the experiment: qHTS assay to identify small molecule antagonists of the estrogen related receptor signaling pathway with the pleiotropic PPARgamma coactivator (PGC) from Tox21 10K library - cell viability counter screen (AID 1224840). Also: nearly all actives have a fitted effect of over 40% in size. The note with it: PGC/ERR reporter cells viability, CellTiter-Fluor, 17.5 h; series mostly up to 92.4 µM. From the text: National Center for Advancing Translational Sciences [NCATS]
NIH Chemical Genomics Center [NCGC]
U.S. Environmental Protection Agency [EPA]
National Institutes of Environmental Health Sciences [NIEHS]
National Toxicology Program [NTP]
U.S. Food and Drug Administration [FDA]
Estrogen related receptors (ERRs), the first orphan nuclear receptors discovered, play an important role in the control of cellular energy metabolism. ERRs are required for high-energy production in response to the environmental challenges. The pleiotropic PPARgamma coactivator (PGC) is a major partner of ERR and a key regulator in energy homeostasis. Together they have been implicated in the etiology of metabolic disorders such as Type 2 diabetes and metabolic syndrome. ERR-alpha was also identified as an adverse marker for breast cancer progression; ERR-alpha-positive tumors have a poor prognosis. To screen and to identify environmental compounds that perturb the ERR and PGC/ERR signaling pathways could provide valuable information for potential therapeutic or preventive measures in the treatment of metabolic disease. To differentiate true PGC/ERR antagonists or agonist from cytotoxic substances, the assay is multiplexed with cell viability assay.
Tox21 Assay Protocol Summary:
The PGC/ERR cells were dispensed at 2,000 cells/5 ul/well in 1536-well white plates using a Multidrop dispenser. After the assay plates were incubated at a 37 C/5% CO2 incubator for 6 hours, 23 nL of compounds dissolved in DMSO, positive and negative controls or DMSO only was transferred to the assay plate by a pin tool. The plates were incubated at 37 C for 17.5 hours. 1 ul/well of CellTiter-Fluor reagent was added into the assay plates using a Flying Reagent Dispenser. After 30-minute incubation at 37 C/5% CO2, the fluorescence intensity in the plates was measured using a ViewLux plate reader.
(qHTS replaces the single test concentration by a dilution series.)
Take `COc1cc(S(=O)(=O)O)c(C)cc1N=Nc1c(O)ccc2cc(S(=O)(=O)O)ccc12`: the Potency is 27.3 µM (active).

As to `CC(N=C(NC#N)Nc1ccncc1)C(C)(C)C` (stereo not given), the Potency entry is “inactive”.

On to `COC(C)=O`, for which the Potency result is “inactive”.

For the compound `Cc1cc(C(C)(C)C)cc(C)c1CC1=NCCN1`, the Potency result was “inactive”.

As to `C=C(C)C(=O)OCCCCCCCCCC`, the Potency entry is “inactive”.

For `[Cu+]`, the Potency result is “inactive”.

Consider `COc1ccc(-c2coc3cc(O)ccc3c2=O)cc1`, for which the Potency result is “inactive”.

With `Cc1cc(=O)oc2cc(O)cc(O)c12`, the Potency result is “inactive”.

`C=Cc1ccccc1C=C`: the Potency result is “inactive”.

Regarding `Cc1cccc(C(=O)O)c1O`, the Potency entry is “inactive”.

`CC(=O)CC(=O)Nc1ccc(S(=O)(=O)O)cc1`: the Potency result was “inactive”.

For the compound `CC(C)OC(=O)C(O)(CC(=O)O)CC(=O)O`, the Potency entry was “inactive”.

Regarding `CCCCC/C=C\C/C=C\CCCCCCCC(=O)O`, the Potency entry is “inactive”.

`O=C(O)O`: the viability change, negative = cytotoxic was -0.122% [at 8.39 µM].

As to `C1CCC(SSC2CCCCC2)CC1`, the Potency result is “inactive”.

For the compound `Cl[Si](Cl)(c1ccccc1)c1ccccc1`, the Potency result is “inactive”.

Take `C#Cc1ccc(-c2ccccc2F)cc1`: the Potency result is “inactive”.

Consider `O=C(O)c1cc(=O)c2ccccc2o1`, for which the Potency result was “inactive”.

With `CCCCCCOC(=O)C(C)CC` (stereo not given), the Potency entry was “inactive”.

As to `COc1ccc2cc1Oc1ccc(cc1)C[C@H]1c3c(cc4c(c3Oc3cc5c(cc3OC)CCN(C)[C@@H]5C2)OCO4)CCN1C`, the Potency is 21.1 µM (active).

In the case of `CC(=O)OCC=C(C)C`, the Potency entry is “inactive”.

Consider `CCCC1CCC(=O)CC1`, for which the Potency result is “inactive”.

With `C=CCn1c(=O)n(CC=C)c(=O)n(CC=C)c1=O`, the Potency result is “inactive”.

Take `O=C(/C=C/c1ccccc1)OC/C=C/c1ccccc1`: the Potency result is “inactive”.

Regarding `O=C1C(c2[nH]c3ccc(S(=O)(=O)O)cc3c2O)=Nc2ccc(S(=O)(=O)O)cc21`, the Potency entry was “inactive”.

In the case of `Clc1sc(Cl)c(Cl)c1Cl`, the Potency result was “inactive”.

For `CC(CO)Oc1ccccc1` (stereo not given), the Potency entry is “inactive”.

As to `OC1CCC(C2CCCCC2)CC1` (stereo not given), the Potency result was “inactive”.

On to `Cc1ccc(C)cc1`, for which the Potency entry was “inactive”.

Take `O=S(=O)(O)c1ccc(Nc2nc(Nc3ccc(/C=C/c4ccc(Nc5nc(Nc6ccc(S(=O)(=O)O)cc6)nc(N(CCO)CCO)n5)cc4S(=O)(=O)O)c(S(=O)(=O)O)c3)nc(N(CCO)CCO)n2)cc1`: the Potency result was “inactive”.

For `Cc1ccc(C(C)C)cc2c(C)ccc1-2`, the Potency result is “inactive”.

As to `CCOC(=O)NNc1ccc(N(CC)CC(C)O)nn1` (stereo not given), the Potency entry was “inactive”.

On to `Cc1nc(-c2ccc(Cl)cc2)oc1COC(C)(C)C(=O)O`, for which the Potency result is “inactive”.

Turning to `OCC(F)(F)F`, the Potency result was “inactive”.

In the case of `O=C(Oc1ccccc1)Oc1ccccc1`, the Potency result was “inactive”.

Regarding `c1cnccn1`, the Potency result was “inactive”.

For `O[C@@H]([C@H](O)[C@H](O)CBr)[C@H](O)CBr`, the Potency entry was “inactive”.

As for `CCN(CC)c1ccc2c(-c3ccc(S(=O)(=O)O)cc3S(=O)(=O)[O-])c3ccc(=[N+](CC)CC)cc-3oc2c1`, the Potency was 28.2 µM (active).

With `O=C(O)c1cc(O)c2ccccc2c1O`, the Potency is 30.6 µM (active).

Consider `COC(=O)Nc1nc2ccc(C(=O)c3ccccc3)cc2[nH]1`, for which the Potency result was “inactive”.
